Bioassay records (PubChem)
This excerpt belongs to a sample that is enriched for hits.
C diff growth: C. difficile growth inhibition; Clostridium difficile clinical isolate growth, OD600, 24 h; stronger effect = lower value; growth activity, negative = inhibition, % at 16 µg/mL (by protocol); 86,000 tested, 0.25% active;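 active means mean growth activity at or below -80% and every replicate also at or below -80%; inconclusive means mean at or below -80% but some replicate above -80%; inactive means mean growth activity above -80%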;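 further: 0% = DMSO wells and -100% = levofloxacin 16 µg/mL wells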
T cruzi growth: inhibitors of T. cruzi proliferation; 77,000 tested, 5.9% active; inhibition, % at 8.34 µM; AID 624255; T. cruzi beta-gal in NIH3T3, GalScreen luminescence, 90 h;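 active means mean inhibition above about 93%, with at least 55% of replicates each passing it, limit read from the data, passing the limit was not always enough; inconclusive means only one of those two conditions holds; inactive means neither condition holds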
Starred values were filed as active, the others as inactive; u = inconclusive; x = no result given; ! = repeats disagree.

SMILES | C diff growth | T cruzi growth
C[C@H]1CN([C@@H](C)CO)C(=O)c2cc(NC(=O)Nc3ccccc3)ccc2O[C@H]1CN(C)C(=O)NC1CCCCC1 | -2 | x
C[C@H](CO)N1C[C@H](C)[C@@H](CN(C)C(=O)Nc2cccc3ccccc23)Oc2c(NC(=O)Nc3ccccc3)cccc2C1=O | -2 | 83
C[C@@H]1CN([C@@H](C)CO)S(=O)(=O)c2ccc(C3=CCCC3)cc2O[C@H]1CN(C)Cc1ccccc1 | 8 | 80
Cc1ccccc1-c1ccc(C2[C@H]3CNC[C@@H]2N3Cc2ccc3c(c2)OCO3)cc1 (stereo not given in full) | 0 | x
O=C(C[C@@H]1CC[C@H]2[C@@H](COC[C@H](O)CN2C(=O)Nc2ccc(Cl)c(Cl)c2)O1)NCc1ccc(F)cc1 | -84* | 15
O=S(=O)(c1ccccc1)N1C[C@@H]2N[C@H](C1)C2c1ccc(/C=C/c2ccccc2)cc1 (stereo not given in full) | -96*! | x
COc1ccc(S(=O)(=O)N(C)C[C@@H]2OCCCC[C@@H](C)Oc3ccc(NC(=O)c4ccncc4)cc3C(=O)N([C@@H](C)CO)C[C@H]2C)cc1 | 1 | 24
O=C(NCC[C@H]1CC[C@H](NC(=O)C2CC2)[C@@H](CO)O1)Nc1ccc(C(F)(F)F)cc1 | -99* | -6
C[C@@H]1CN([C@H](C)CO)C(=O)c2cc(NS(=O)(=O)c3ccccc3)ccc2O[C@@H](C)CCCCO[C@@H]1CN(C)S(=O)(=O)c1ccc(Cl)cc1 | 1 | u
O=C(Nc1ccccc1F)N1C[C@@H]2[C@H](c3ccccc31)[C@H](CO)N2C(=O)C1CC1 | -1 | -16
Cc1ccc(-c2ccc(C3[C@@H]4CN(S(=O)(=O)c5cccc(C)c5)C[C@H]3N4)cc2)cc1 (stereo not given in full) | -95* | x
O=C(C[C@H]1C=C[C@H](NC(=O)c2cccnc2)[C@H](CO)O1)NCCN1CCCCC1 | -3 | 5
C[C@@H]1CN([C@@H](C)CO)C(=O)c2cc(NC(=O)NC3CCCCC3)ccc2O[C@@H](C)CCCCO[C@@H]1CN(C)S(=O)(=O)c1ccc(Cl)cc1 | 4 | 4
CC(C)NC(=O)N1CCCCN2[C@H](C1)[C@H](c1ccc(C#C[C@H](C)O)cc1)[C@@H]2CO | -10 | 19
COCC(=O)N(C)C[C@@H]1Oc2cc(C#CCC3CCCC3)ccc2S(=O)(=O)N([C@@H](C)CO)C[C@H]1C | 0 | x
O=C(C[C@@H]1CC[C@H]2[C@@H](COC[C@@H](O)CN2C(=O)Nc2ccc(Cl)c(Cl)c2)O1)NCc1ccc(Cl)cc1 | -91* | 51
CCc1csc(N2[C@H](C#N)[C@@H](c3ccc(-c4ccc(F)cc4)cc3)[C@@H]2CO)n1 | 1 | 93
CCCC#Cc1ccc([C@@H]2[C@H](CO)N3CCCCN(S(=O)(=O)c4ccccc4C)C[C@@H]23)cc1 | -96* | 87
COc1ccc(CN(C)C[C@H]2Oc3ccc(NC(=O)Nc4cccc5ccccc45)cc3C(=O)N([C@H](C)CO)C[C@@H]2C)cc1 | -4 | -2
C/C=C/c1ccc([C@@H]2[C@@H](CO)N[C@@H]2CN(C)S(=O)(=O)c2ccccc2)cc1 | 19 | 14
COc1ccc(S(=O)(=O)Nc2ccc3c(c2)C(=O)N([C@@H](C)CO)C[C@@H](C)[C@@H](CN(C)S(=O)(=O)c2ccc(OC)cc2)OCCCC[C@H](C)O3)cc1 | 0 | 63
CCCC#Cc1ccc([C@@H]2[C@H](CO)N3CCCCN(S(=O)(=O)Cc4ccccc4)C[C@@H]23)cc1 | -90* | 83
C[C@@H]1CN([C@H](C)CO)C(=O)c2cc(NC(=O)c3ccccc3)ccc2O[C@@H](C)CCCCO[C@H]1CN(C)S(=O)(=O)c1ccc(F)cc1 | 9 | x
COc1ccc(CN(C)C[C@H]2OCCCC[C@H](C)Oc3ccc(NC(=O)Nc4ccc(OC)cc4)cc3C(=O)N([C@@H](C)CO)C[C@H]2C)cc1 | x | 2
CC(=O)N1[C@@H]2Cn3c(ccc(C4=CCCCC4)c3=O)[C@H]1[C@@H](C(=O)N[C@H](C)c1ccccc1)[C@@H]2CO | -17 | 24
SMILES | C diff growth | T cruzi growth
C[C@@H]1CN([C@H](C)CO)S(=O)(=O)c2ccc(C#Cc3ccc(F)cc3)cc2O[C@@H]1CN(C)C(=O)NC1CCCCC1 | 3 | 78
CNC[C@@H]1Oc2ccc(NS(=O)(=O)c3cn(C)cn3)cc2CC(=O)N([C@H](C)CO)C[C@@H]1C | 0 | 98*
C[C@@H]1CN([C@H](C)CO)S(=O)(=O)c2ccc(-c3ccc(F)cc3)cc2O[C@@H]1CN(C)CC1CC1 | -2 | x
Cc1ccc(-c2ccc(C3[C@@H]4CN(S(=O)(=O)c5ccc(C)cc5)C[C@H]3N4)cc2)cc1 (stereo not given in full) | -97* | x
N#C[C@H]1[C@H](c2ccc(-c3ccccc3F)cc2)[C@H](CO)N1C(=O)C1CC1 | 3 | 30
COc1ccc(NC(=O)N2CCCCN3[C@@H](CO)[C@@H](c4ccc(C#Cc5ccccc5)cc4)[C@@H]3C2)cc1 | -97* | 70
CCCNC(=O)N1[C@H](CO)[C@H](c2ccc(C3=CCCC3)cc2)[C@@H]1CNC(=O)CC | -2 | 14
COc1cccc(S(=O)(=O)N2CC[C@H]3[C@@H](CO)N(C)c4ccc(C#Cc5ccc(F)cc5)cc4[C@H]32)c1 | -99* | 35
CN(C)CC(=O)N[C@@H]1CC[C@@H](CCNC(=O)Nc2ccc(C(F)(F)F)cc2)O[C@H]1CO | -89* | 12
COc1ccccc1C#Cc1ccc2c(c1)[C@H]1[C@H](CCN1C(=O)c1ccc(F)cc1)[C@H](CO)N2 | -97* | 91
C[C@@H]1CN([C@@H](C)CO)C(=O)c2cc(NS(=O)(=O)c3cccs3)ccc2O[C@@H](C)CCCCO[C@H]1CN(C)Cc1ccc(C(=O)O)cc1 | 1 | -69
C[C@H](CO)N1C[C@H](C)[C@H](CN(C)C(=O)CN2CCOCC2)Oc2ncc(/C=C/c3ccccc3)cc2C1=O | 1 | x
O=C(C[C@@H]1CC[C@H](NC(=O)c2cccc(F)c2)[C@@H](CO)O1)Nc1nccs1 | x | -22
C[C@H]1CN([C@@H](C)CO)C(=O)Cc2cc(NS(=O)(=O)c3cn(C)cn3)ccc2O[C@H]1CN(C)C(=O)Nc1ccc(C(F)(F)F)cc1 | 7 | 10
C[C@@H]1CN([C@@H](C)CO)C(=O)c2cc(C#CC3CCCC3)cnc2O[C@H]1CN(C)C(=O)C1CC1 | -4 | 58
C[C@@H]1CN([C@H](C)CO)C(=O)c2cc(NS(=O)(=O)c3ccc(Cl)cc3)ccc2O[C@@H](C)CCCCO[C@H]1CN(C)S(=O)(=O)c1cccs1 | 1 | 94
O=C(NCC1CC1)[C@H]1[C@H](CO)[C@H]2Cn3c(ccc(-c4cccnc4)c3=O)[C@@H]1N2C(=O)C1CCC1 | -3 | 76
Cc1cccc(S(=O)(=O)N2CC[C@@H]3[C@H](CO)N(C)c4ccc(C#Cc5ccc(F)cc5)cc4[C@@H]32)c1 | -98* | 0
CC(C)NC(=O)Nc1ccc2c(c1)C(=O)N([C@@H](C)CO)C[C@H](C)[C@@H](CN(C)Cc1ccc3c(c1)OCO3)O2 | 8 | x
COc1cccc(CN2[C@@H]3CNC[C@H]2C3c2ccc(/C=C/c3ccccc3)cc2)c1 (stereo not given in full) | 39 | x
O=C(C[C@H]1CC[C@H]2[C@@H](COC[C@H](O)CN2C(=O)Nc2ccc(Cl)c(Cl)c2)O1)NCc1ccc(F)cc1 | -94* | 57
Cc1ccc(S(=O)(=O)Nc2ccc3c(c2)C(=O)N([C@H](C)CO)C[C@@H](C)[C@H](CN(C)C(=O)Nc2ccc4c(c2)OCO4)O3)cc1 | x | -3
O=C(C[C@H]1C=C[C@@H](NC(=O)Nc2cc(F)ccc2F)[C@@H](CO)O1)NCc1ccccn1 | -2 | 18
